The values that follow come from PubChem BioAssay (NCATS).

Assay [1] can be described thus: qHTS profiling of the MIPE4 collection as inhibitors of Plasmodium falciparum (3D7) proliferation (AID 743344).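 Also: scaled between DMSO vehicle wells and 0.29 µM artemisinin as full inhibition.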 Conditions: P. falciparum 3D7 in erythrocytes, SYBR Green DNA fluorescence, 72 h; at 28.5 µM unless noted. The essentials: (§1)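 Erythrocytes infected with P. falciparum (0.3% parasitemia, 2.5% hematocrit) incubated with compounds 72 h at 37 C, 5% CO2. Lysis with saponin/Triton buffer containing SYBR Green I, overnight at room temperature in the dark; DNA fluorescence (485/535 nm) normalised to 0.29 uM artemisinin and DMSO.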
For orientation: qHTS replaces the single test concentration by a dilution series.

Assay [2] can be described thus: qHTS profiling of the MIPE4 collection as inhibitors of Plasmodium falciparum (DD2) proliferation (AID 743345). Conditions: P. falciparum Dd2 in erythrocytes, SYBR Green DNA, 72 h; at 28.5 µM unless noted. The method in brief: as §1
Assay [3] in a line: qHTS profiling of the MIPE4 collection as inhibitors of Plasmodium falciparum (DD2) proliferation (Rep 2) (AID 743346). Conditions: P. falciparum Dd2 in erythrocytes, SYBR Green DNA, 72 h; at 28.5 µM unless noted. The method in brief:
as §1

Assay [4] is described as follows: High-throughput drug toxicity screening in the BPDCN cell line Gen2.2 (AID 1224824).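 Also: cells exposed to compounds for 48 h before reading.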 Conditions: Gen2.2 BPDCN cells; at 45.8 µM (top of the series) unless noted. The essentials: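 Gen2.2 cells, 500 per well in phenol red-free RPMI with 10% FBS, exposed to compounds 48 h at 37 C, 5% CO2; viability by CellTiter-Glo luminescence. Percent activity scaled to DMSO (100%) and 9.2 uM bortezomib final (0%).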

The nature of assay [5]: qHTS profiling for inhibitors of Plasmodium falciparum (3D7) proliferation (AID 743322).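 Also: infected erythrocytes exposed to compound for 72 h before lysis; 100% = DMSO vehicle wells and 0% = 0.29 µM artemisinin.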 Conditions: P. falciparum 3D7 proliferation; at 28.7 µM (top of the series). The essentials: as §1
Assay [6] can be described thus: qHTS profiling for inhibitors of Plasmodium falciparum (DD2) proliferation (AID 743323). The settings on record: lower = more inhibition; at 28.7 µM (top of the series). The method in brief: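 SYBR Green fluorescence (ex 485, em 535 nm) of lysed cultures gives parasite DNA content; wells normalized to artemisinin (0.29 uM) and DMSO controls. Infected red cells: 0.3% parasitemia, 2.5% hematocrit, 72 h, 37 C.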

Assay [7] is described as follows: qHTS profiling of the MIPE4 collection as inhibitors of Plasmodium falciparum (HB3) proliferation (AID 743347).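 Also: plate controls were DMSO vehicle wells for no effect and artemisinin wells for full effect.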 The settings on record: P. falciparum HB3 in erythrocytes, SYBR Green DNA, 72 h; at 28.5 µM unless noted. The essentials: as §1

As for `NC(=O)N1c2ccccc2CC(=O)c2ccccc21`, in assay [1], the parasite growth, % of DMSO control turned out to be 92.2%. Further, in assay [2], the parasite growth remaining, % of DMSO control (lower = more inhibition) amounted to 96.7%. Further, the parasite growth, % of control (lower = inhibition) in assay [3] was found to be 187%. Moreover, the cell viability, % of control (lower = more cytotoxic) in assay [4] came out at 104%.
The compound `CCN(CC)CCn1c(=O)c(Cc2ccc(OC)cc2)nc2ccccc21` came in with a remaining parasite growth % (stronger effect = lower value) in assay [5] of 41.3%. The compound further returned an activity, percent of control in assay [6] of 89.9%. In assay [1], this compound gave a parasite growth, % of DMSO control of 206%. Also, in assay [2], the parasite growth remaining, % of DMSO control (lower = more inhibition) was 46.8%. In addition, the parasite growth, % of control (lower = inhibition) in assay [3] turned out to be 28.1%. Further, the growth, % of control in assay [7] is 149%. In addition, the cell viability, % of control (lower = more cytotoxic) in assay [4] amounted to 115%.
For the compound `CN1CCCC(n2nc(Cc3ccc(Cl)cc3)c3ccccc3c2=O)CC1` (stereo unspecified), the parasite growth, % of DMSO control in assay [1] was found to be 5.72%. The parasite growth remaining, % of DMSO control (lower = more inhibition) in assay [2] turned out to be 14%. The parasite growth, % of control (lower = inhibition) in assay [3] was determined as 7.67%. The same compound had a growth, % of control in assay [7] of 2.79%. Moreover, the cell viability, % of control (lower = more cytotoxic) in assay [4] stood at 9.12%.
On the same counts, the results for `Nc1[nH]c(=O)ncc1F` are 408%, 104%, 158%, 699% and 87.4%.
For `Cc1cccc(Nc2ccncc2S(=O)(=O)NC(=O)NC(C)C)c1`, in that order: 93.3%, 104%, 125%, 95.2% and 90.1%.
In the case of `COC(=O)Nc1nc2ccc(S(=O)c3ccccc3)cc2[nH]1` (stereo unspecified), the parasite growth, % of DMSO control in assay [1] amounted to 67%. The parasite growth remaining, % of DMSO control (lower = more inhibition) in assay [2] was determined as 82.8%. The parasite growth, % of control (lower = inhibition) in assay [3] turned out to be 68.5%. In assay [7], this compound registered a growth, % of control of 104%. Besides, the cell viability, % of control (lower = more cytotoxic) in assay [4] was found to be 86.3%.
On the same counts, the results for `O=P(O)(O)C(O)(Cc1cccnc1)P(=O)(O)O` are 71.4%, 99.5%, 80.5%, 100% and 147%.
On the same counts, the results for `CC(C)OC(=O)C(C(=O)OC(C)C)=C1SC=CS1` are 89%, 117%, 72.6%, 91.6% and 159%.
For `CNNCc1ccc(C(=O)NC(C)C)cc1`, in that order: 72.9%, 93.3%, 68.8%, 68.9% and 284%.
Compound `O=C(O)c1ccc(-n2nc(-c3ccccc3O)nc2-c2ccccc2O)cc1` returned a parasite growth, % of DMSO control in assay [1] of 50.5%. The parasite growth remaining, % of DMSO control (lower = more inhibition) in assay [2] turned out to be 107%. Also, the parasite growth, % of control (lower = inhibition) in assay [3] was 34.2%. Further, the growth, % of control in assay [7] is 94.6%. Besides, in assay [4], the cell viability, % of control (lower = more cytotoxic) came to 142%.
For `Nc1ccc(S(=O)(=O)Nc2ccccn2)cc1`, in that order: 89.8%, 89.4%, 84.7%, 54.6% and 123%.
`C[C@@H](CN1CC(=O)NC(=O)C1)N1CC(=O)NC(=O)C1` gave a parasite growth, % of DMSO control in assay [1] of 74.5%. Besides, the parasite growth remaining, % of DMSO control (lower = more inhibition) in assay [2] is 88.1%. Also, the parasite growth, % of control (lower = inhibition) in assay [3] was found to be 105%. The compound further displayed a growth, % of control in assay [7] of 65.5%. For the same compound, the cell viability, % of control (lower = more cytotoxic) in assay [4] was found to be 147%.
On the same counts, the results for `CCCCOc1ccc(CC(=O)NO)cc1` are 11.6%, 14.7%, 16.4%, 5.4% and 37%.
For `CCCCCCNC(=O)n1cc(F)c(=O)[nH]c1=O`, in that order: 59%, 32%, 30.5%, 71.2% and 106%.
On the same counts, the results for `CCN[C@H]1C[C@H](C)S(=O)(=O)c2sc(S(N)(=O)=O)cc21` are 93.1%, 19.2%, 117%, 103% and 71.7%.
In assay [1], `C#CCN[C@@H]1CCc2ccccc21` came in with a parasite growth, % of DMSO control of 95.8%. Also, the parasite growth remaining, % of DMSO control (lower = more inhibition) in assay [2] is 129%. Besides, the parasite growth, % of control (lower = inhibition) in assay [3] amounted to 95.4%. For the same compound, in assay [7], the growth, % of control was 103%. The cell viability, % of control (lower = more cytotoxic) in assay [4] worked out at 153%.
